Drawing on PubChem BioAssay (NCI), this text covers growth for twelve compounds.

Common to all, as to experiment: NCI-60 one-dose screen, 48 h (100 = growth as untreated, 0 = no growth, -100 = all killed)
What all share (conditions): 10 µM unless noted

Assay [1] has as its system DU-145 prostate.
Assay [2] has as its system K-562 leukemia.
The subject of assay [3] is MALME-3M melanoma.
Assay [4] deals with MDA-MB-231 breast.
The subject of assay [5] is RXF 393 renal.
The test system of assay [6] is SF-268 CNS.
The test system of assay [7] is SF-295 CNS.
Assay [8] relates to SF-539 CNS.
Assay [9] deals with UACC-257 melanoma.
Assay [10] relates to M14 melanoma.

Structures are written as SMILES. The panel holds about 83,000 compounds, 20% with a hit somewhere; the sample as a whole holds those more often.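 Negative percent growth values reflect cell death: -40 means 40% of the cells present at the start died, and -100 means all died.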 A number with no mark means an inactive call. The source made the active and inactive calls. How the source made its calls: active means growth percent below 10; inactive means the rest.

`CN(C)c1nc(NCCNS(=O)(=O)c2ccc(C3=Nc4c(N)nc(N)nc4NC(c4ccc(Cl)cc4)C3)cc2)nc(N2CCOCC2)n1` (stereo not given): the growth in assay [1] is 67.1%; in [2], 15.7%; in [3], 62.4%; in [4] it was 12%; in [5], 2.28% (active); in assay [6], 53.4%. Moreover, the growth in assay [7] was 38.5%; in [8], 43%; in [9] it was 75.7%; in assay [10], 45.5%.
With `COC(=O)CSC1=C(C)C(=O)C(OC)=C(OC)C1=O`, the growth is 103% in assay [1]; 13.6% in [2]; 89.9% in assay [3]; 85.4% in assay [4]; 105% in [5]; 100% in assay [6]. In addition, the growth is 106% in [7], 98.1% in assay [8], 78.1% in assay [9] and 91.1% in [10].
Consider `O=C(c1ccc(O)cc1)C1[C@H](c2ccc(Cl)cc2)[C@@H](c2ccccc2)NC12C(=O)Nc1ccc(Br)cc12` (stereo not given in full), for which the growth in [1] is 13.4%; in assay [2], -41.7% (active); in [3], -49% (active); in assay [4], -79.4% (active); in assay [5], -85.9% (active); in assay [6], 3.93% (active). Besides, the growth is -60.8% (active) in assay [7], -37.5% (active) in assay [8], 65.9% in assay [9] and -56.8% (active) in assay [10].
In the case of `CC(C)(C)OC(=O)N1C/C(=C\c2ccc(F)cc2)C(=O)/C(=C/c2ccc(F)cc2)C1`, the growth in [1] is 9.97% (active); in assay [2], 9.9% (active); in [3] it was -75.5% (active); in assay [4], -54.4% (active); in assay [5] it was -88.1% (active); in assay [6] it was -46.1% (active). The growth was -75.1% (active) in [7], -98.3% (active) in assay [8], -42.1% (active) in assay [9] and -71.5% (active) in assay [10].
Take `Cc1[nH]nc2ccc3nc(-c4cnn(CCO)c4)c4c(c3c12)CCCC4`: the growth in [1] is 37.9%; in [2] it was 38.5%; in [3], 41%; in assay [4] it was 40%; in [5] it was -6.62% (active); in assay [6] it was 58.1%. For the same compound, the growth is 43.4% in assay [7], 33.7% in assay [8], 83.1% in [9] and 27.4% in assay [10].
For `O=C(Cn1c(-c2ccccc2)nc2ccccc21)N=Nc1c(O)[nH]c2ccc(Br)cc12`, the growth in assay [1] is 3.6% (active); in assay [2], 6% (active); in [3], -20.5% (active); in [4] it was -56.8% (active); in assay [5], -80% (active); in assay [6], -0.321% (active). For the same compound, the growth in assay [7] is -80.4% (active); in assay [8], -80.9% (active); in assay [9], 9.11% (active); in assay [10], 5.92% (active).
With `CCCCC[C@@H]1C/C=C(\C)[C@@H](O)C(C)(C)C(=O)[C@@H](C)/C=C(\C)[C@@H]2C[C@H](O)C[C@](O)(CC(=O)O1)O2`, the growth was 41.3% in [1]; 13.6% in [2]; 34.9% in [3]; 83.4% in assay [4]; 68% in assay [5]; 43.1% in assay [6]. The growth is 11% in [7], 73.8% in assay [8], 1.3% (active) in assay [9] and 49.6% in assay [10].
Regarding `Cc1ccc2nc(SCc3ccccc3F)n(-c3ccccc3)c(=O)c2c1`, the growth was 108% in [1]; 83.8% in assay [2]; 118% in assay [3]; 76.1% in assay [4]; 104% in [5]; 113% in assay [6]. Moreover, the growth in assay [7] was 89.5%; in [8], 99.5%; in [9], 106%; in assay [10] it was 95.3%.
Consider `Cc1ccc2nc(NC(=O)Nc3cccc(Cl)c3)sc2c1`, for which the growth is 118% in assay [1]; 90.3% in assay [2]; 93.5% in assay [3]; 92% in [4]; 121% in assay [5]; 118% in assay [6]. In addition, the growth was 98.8% in assay [7], 102% in assay [8], 111% in assay [9] and 97.6% in assay [10].
Regarding `Cn1cc(-c2cc(N)n3nc(-c4c[nH]c5ccc(Cl)cc45)cc3n2)c2cc(Br)cnc21`, the growth in assay [1] is -71.6% (active); in assay [2], -63.7% (active); in [3] it was -79.1% (active); in assay [4], -73.4% (active); in assay [5], -70.4% (active); in assay [6], 9.71% (active). The growth was -50.9% (active) in assay [7], -91.1% (active) in [8], -55% (active) in assay [9] and -92.4% (active) in assay [10].
Take `Nc1cc(-c2c[nH]c3ccc(Br)cc23)nc2cc(-c3c[nH]c4ccccc34)nn12`: the growth in assay [1] is -47.5% (active); in assay [2] it was 6.16% (active); in [3], -88.1% (active); in assay [4], -83.3% (active); in assay [5], -76.7% (active); in assay [6], -44.5% (active). In addition, the growth in [7] is -87.6% (active); in [8], -93.5% (active); in [9], -86.9% (active); in assay [10] it was -69.4% (active).
With `O=C(CSc1nc2ccccc2c(=O)[nH]1)NNC(=O)c1ccccc1Cl`, the growth is 110% in assay [1]; 103% in [2]; 105% in assay [3]; 99.8% in assay [4]; 117% in assay [5]; 106% in assay [6]. The growth was 112% in [7], 96.5% in assay [8], 95% in assay [9] and 110% in assay [10].
